# Laboratory results published in PubChem BioAssay (Tox21).
# Inconclusive results are not listed. Unmarked numbers belong to inactive results. Activity calls are given as the source filed them. The call rests on the fitted dose curve.
# Target: Thyrotropin receptor (Homo sapiens) (UniProt P16473)
# Assay: qHTS assay to identify small molecule agonists of the thyroid stimulating hormone receptor (TSHR) signaling pathway (AID 1224843); further: nearly all actives have a fitted effect of over 45% in size
# Conditions: TSHR-HEK293 cells, cAMP HTRF, agonist mode, 30 min; series mostly up to 92.4 µM
# Excerpt: National Center for Advancing Translational Sciences [NCATS]
# NIH Chemical Genomics Center [NCGC]
# U.S. Environmental Protection Agency [EPA]
# National Institutes of Environmental Health Sciences [NIEHS]
# National Toxicology Program [NTP]
# U.S. Food and Drug Administration [FDA]
# TSHR is the receptor for thyrotropin (thyroid stimulating hormone or TSH), a member of the glycoprotein hormone family. TSH is released by the anterior pituitary gland and is the main regulator of thyroid gland growth and development. Upon binding circulating thyrotropin, a G-protein signal cascade activates adenylyl cyclase and […] cAMP concentration is increased. cAMP is a key second messenger involved extensively in cellular signal transduction pathways associated with the majority of G-protein coupled receptors (GPCRs). The activation of these GPCRs by neurotransmitters, lipids, nucleotides, peptides and hormones results in the activation or the inhibition of plasma membrane-bound adenylate cyclase through heterotrimeric G-proteins. A cell-based TSHR assay was used to screen the Tox21 10K library for compounds that can modulate TSHR in agonist mode.
# Tox21 Assay Protocol Summary:
# TSHR-Hek293 cells were dispensed at 800 cells/4uL/well in 1536-well white plates using a Multidrop dispenser. […] The plates were incubated at room temperature for 30 min. 2.5 ul/well of cAMP-d2 and 2.5ul/well of anti-cAMP-cryptate was added respectively into the assay plates using a Flying Reagent Dispenser. After 1 hr incubation at room temperature, the fluorescence intensity in the plates was measured using an Envision plate reader. Each test compound was measured at 15 concentrations and in triplicates.
# On the % scale 0 is the no-effect control and ±100 the full control effect.
# Sequence of Thyrotropin receptor (Homo sapiens) (P16473 whole entry, looked up): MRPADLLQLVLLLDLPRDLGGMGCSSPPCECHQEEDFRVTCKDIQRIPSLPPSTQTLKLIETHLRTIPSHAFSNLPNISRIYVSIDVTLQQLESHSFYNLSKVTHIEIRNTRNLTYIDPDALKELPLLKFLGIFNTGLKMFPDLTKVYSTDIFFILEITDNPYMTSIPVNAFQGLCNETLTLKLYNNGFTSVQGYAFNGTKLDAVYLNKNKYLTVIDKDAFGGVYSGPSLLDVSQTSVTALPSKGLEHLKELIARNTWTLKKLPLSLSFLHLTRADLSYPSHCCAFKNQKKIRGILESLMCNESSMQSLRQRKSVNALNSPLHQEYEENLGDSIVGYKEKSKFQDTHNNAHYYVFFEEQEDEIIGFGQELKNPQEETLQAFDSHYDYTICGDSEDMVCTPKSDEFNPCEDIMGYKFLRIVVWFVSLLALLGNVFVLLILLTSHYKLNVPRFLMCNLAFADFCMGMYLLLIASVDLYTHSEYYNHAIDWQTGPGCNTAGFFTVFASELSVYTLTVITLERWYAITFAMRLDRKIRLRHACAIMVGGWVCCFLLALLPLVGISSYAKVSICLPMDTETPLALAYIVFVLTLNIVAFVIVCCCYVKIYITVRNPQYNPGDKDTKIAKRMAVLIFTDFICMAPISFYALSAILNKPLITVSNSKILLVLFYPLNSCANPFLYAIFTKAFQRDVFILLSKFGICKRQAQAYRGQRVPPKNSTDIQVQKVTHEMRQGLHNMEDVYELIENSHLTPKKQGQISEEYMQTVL
SMILES,outcome,activation
Nc1cc(S(=O)(=O)O)ccc1S(=O)(=O)O,inactive,
O=c1[nH]c(=O)c2[nH]c(=O)[nH]c2[nH]1,,0.91% [at 8.39 µM]
CC(=O)/C=C/c1ccco1,inactive,
CC(C)=CC(C)(C)C,inactive,
C=CC(C)(O)CC/C=C(\C)CC (stereo not given),inactive,
COc1ccc(NS(=O)(=O)c2ccc(N)cc2)nn1,inactive,
CCC1Nc2cc(Cl)c(S(N)(=O)=O)cc2S(=O)(=O)N1 (stereo not given),inactive,
Oc1ccccc1Cc1ccccc1O,inactive,
CN=C(NC#N)NCCSCc1csc(N=C(N)N)n1,inactive,
CCCCCC1Nc2cc(C(F)(F)F)c(S(N)(=O)=O)cc2S(=O)(=O)N1 (stereo not given),inactive,
CC(=O)OC(C(=O)c1ccccc1)c1ccccc1 (stereo not given),inactive,
CC1CCC(C(C)(C)S)C(=O)C1 (stereo not given),inactive,
CCC(O)C(C)(C)C (stereo not given),inactive,
NS(=O)(=O)c1cc2c(cc1Cl)NC(C(Cl)Cl)NS2(=O)=O (stereo not given),inactive,
CN(C)CCOCCN(C)CCO,inactive,
CC1=CC[C@H](CC=O)C1(C)C,inactive,
BrC/C=C/CBr,,-9.51% [at 19 µM]
CC(C)C(=O)c1ccccc1,inactive,
Cc1cc(C)cc([N+](=O)[O-])c1,inactive,
CC(=O)OC[C@H]1O[C@@H](OC(C)=O)[C@H](OC(C)=O)[C@@H]1OC(C)=O,inactive,

SMILES,outcome,activation
O=C(O)c1ccc(OCCN2CCCCC2)cc1,inactive,
CCN(CC)C(=O)C1CN2CCc3cc(OC)c(OC)cc3C2CC1OC(C)=O (stereo not given),inactive,
Cc1nc2n(c(=O)c1CCN1CCC(C(=O)c3ccc(F)cc3)CC1)CCS2,inactive,
COC(OC)C(C)c1ccccc1 (stereo not given),inactive,
O=C(O)Cc1cccc(-c2cc(CCCCCCc3ccc(O[C@H]4O[C@H](CO)[C@@H](O)[C@H](O)[C@@H]4O)c(-c4cccc(CC(=O)O)c4)c3)ccc2O[C@H]2O[C@H](CO)[C@@H](O)[C@H](O)[C@@H]2O)c1,,2.03% [at 0.349 µM]
O=CN1CCOCC1,inactive,
O=C(CN1CCN(Cc2ccc3c(c2)OCO3)CC1)N1c2ccccc2Sc2ccccc21,inactive,
C=C[C@@H](C)CCC=C(C)C,inactive,
CCOC(=O)C(C)(C)C,inactive,
CC(C)CCC(=O)CCC(C)C,inactive,
COCC(=O)Nc1c(I)c(C(=O)NCC(O)CO)c(I)c(C(=O)N(C)CC(O)CO)c1I (stereo not given),inactive,
C/C=C(\C)C(=O)OCC/C=C\CC,inactive,
CCCCCCCCCCC,inactive,
Cc1nc2ccccc2c(=O)o1,inactive,
CC(=O)N1CCN(c2ccc(O)cc2)CC1,inactive,
Cc1nc(C)nc(N2C[C@@H](C)N(c3ccnc([C@@H](C)O)n3)[C@@H](C)C2)n1,inactive,
O=c1[nH]c(=O)c2ccccc2o1,inactive,
CCN(CCO)c1cccc(C)c1,inactive,
COc1ccc(OC)c(NC(=O)CC(C)=O)c1,inactive,
O=C(Oc1ccccc1C(=O)O)c1ccccc1O,inactive,
